# The source made the active and inactive calls. The calls were made as follows: active = hit-call score of the fitted dose curve at least 0.9, where 1 is the maximum; inactive = score below 0.9.
# Biological target: Peroxisome proliferator-activated receptor gamma (Homo sapiens) (UniProt P37231)
# Experiment: ERF_TW_NR_COA_hPPARG: Eurofins (ERF) Nuclear Receptor (NR) Functional Coactivator Assay for human Peroxisome Proliferator-activated Receptor gamma (PPARg) Agonism, conducted at Taiwan lab site
# Experimental: ERF_TW_NR_COA_hPPARG is a biochemical, single-readout assay that uses extracted gene-proteins in a cell-free assay. Measurements were taken 16 hours after chemical dosing in a 96-well plate. See PPARgamma Human NHR Functional Agonist Coactivator Assay, Panlabs.ERF_TW_NR_COA_hPPARG is an assay component calculated from the ERF_TW_NR_COA_hPPARG assay. It is designed to measure FRET using a type of binding reporter as detected by fluorescence intensity of rosiglitazone with fluorimetry technology.Data from the assay component ERF_TW_NR_COA_hPPARG was analyzed at the assay endpoint, ERF_TW_NR_COA_hPPARG, in the positive analysis fitting direction relative to DMSO as the negative control and baseline of activity. Using a type of binding reporter, gain-of-signal activity can be used to understand changes in binding as they relate to gene PPARG. To generalize the intended target to other relatable targets, this assay endpoint is annotated to the nuclear receptor intended target family, where the subfamily is non-steroidal.
# Human recombinant PPARgamma receptors expressed in insect cells are used. […] Determination of the amount of complex formed is read spectrofluorimetrically (excitation: 337 nm, emission: 520/490 nm). Test compound-induced increase fluorescence by 50 percent or more (>/=50%) relative to 1 uM GW1929 response indicates possible PPARgamma receptor agonist activity. […]
# Chain of Peroxisome proliferator-activated receptor gamma (Homo sapiens) (P37231 whole entry, looked up): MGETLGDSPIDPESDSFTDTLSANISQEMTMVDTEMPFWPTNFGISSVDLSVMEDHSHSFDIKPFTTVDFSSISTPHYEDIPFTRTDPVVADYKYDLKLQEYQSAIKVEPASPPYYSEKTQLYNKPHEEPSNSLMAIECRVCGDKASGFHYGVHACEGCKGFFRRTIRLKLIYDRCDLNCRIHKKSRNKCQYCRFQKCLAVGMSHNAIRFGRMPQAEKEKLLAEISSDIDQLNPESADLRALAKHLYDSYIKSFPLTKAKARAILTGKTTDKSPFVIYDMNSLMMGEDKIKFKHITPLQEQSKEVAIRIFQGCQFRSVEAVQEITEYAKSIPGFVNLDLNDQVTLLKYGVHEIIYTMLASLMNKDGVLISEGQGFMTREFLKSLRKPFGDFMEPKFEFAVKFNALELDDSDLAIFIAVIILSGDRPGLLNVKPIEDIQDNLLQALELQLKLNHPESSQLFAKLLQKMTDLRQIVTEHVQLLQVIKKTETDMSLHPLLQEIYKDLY
smiles,measurement,value
O=S(=O)(O)C(F)(F)C(F)(F)C(F)(F)C(F)(F)C(F)(F)C(F)(F)C(F)(F)C(F)(F)F,outcome,inactive

# Reference: PubChem BioAssay AID2284376 (EPA ToxCast)
